Molecules are shown by their SMILES. Values joined by “and” are separate entries in the source; they are usually repeats but may differ in a detail not shown here. Equal values may be shown once. Records with an inconclusive call do not appear. A structure can be active in one record and inactive in another. Active and inactive are the calls of the source. How the source made its calls: active means hit-call score of the fitted dose curve at least 0.9, where 1 is the maximum; inconclusive means response in the unintended direction; inactive means score below 0.9.

Retinoic acid receptor RXR-alpha (Homo sapiens), sequence (P19793 whole entry, looked up, the tested form may be a part): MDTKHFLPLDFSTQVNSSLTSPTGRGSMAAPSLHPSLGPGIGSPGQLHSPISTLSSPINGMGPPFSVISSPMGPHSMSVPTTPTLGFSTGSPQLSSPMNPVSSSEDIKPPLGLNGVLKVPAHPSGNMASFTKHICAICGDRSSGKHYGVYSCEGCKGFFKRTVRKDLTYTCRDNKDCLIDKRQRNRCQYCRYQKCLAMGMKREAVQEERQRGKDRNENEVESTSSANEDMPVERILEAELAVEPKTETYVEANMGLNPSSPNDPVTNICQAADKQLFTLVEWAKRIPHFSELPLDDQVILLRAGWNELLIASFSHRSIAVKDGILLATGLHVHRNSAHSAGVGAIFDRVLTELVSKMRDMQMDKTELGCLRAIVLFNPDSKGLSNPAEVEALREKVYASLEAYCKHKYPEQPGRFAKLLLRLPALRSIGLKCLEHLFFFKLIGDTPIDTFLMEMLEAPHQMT

This experiment has as its target Retinoic acid receptor RXR-alpha (Homo sapiens) (UniProt P19793). The experiment in a line: OT_NURR1_NURR1RXRa_1440: Odyssey Thera (OT) 24-hour HEK293T Protein Complementation Assay for Nurr1/retinoid X receptor (RXR) (AID 2283386). On the procedure: OT_NURR1_NURR1RXRa_1440 is a cell-based assay that uses HEK293T, a human kidney cell line, with measurements taken at 24 hours after chemical dosing in a 384-well plate.OT_NURR1_NURR1RXRa_1440 is one of one assay component(s) measured or calculated from the OT_NURR1_NURR1RXRa_1440 assay. It is designed to make measurements of protein fragment complementation, a form of binding reporter, as detected with fluorescence intensity signals by Protein-fragment Complementation technology.Data from the assay component OT_NURR1_NURR1RXRa_1440 was analyzed into 1 assay endpoint. This assay endpoint, OT_NURR1_NURR1RXRa_1440, was analyzed in the positive analysis fitting direction relative to DMSO as the negative control and baseline of activity. Using a type of binding reporter, measures of receptor for gain-of-signal activity can be used to understand the binding at the pathway-level as they relate to the gene RXRA. Furthermore, this assay endpoint can be referred to as a primary readout, because the performed assay has only produced 1 assay endpoint. To generalize the intended target to other relatable targets, this assay endpoint is annotated to the nuclear receptor intended target family, where the subfamily is non-steroidal.
Protein-fragment complementation assay, or PCA, is a method for the identification and quantification of protein-protein interactions. In the PCA, the proteins of interest ("bait" and "prey") are each covalently linked to fragments of a third protein (e.g. DHFR, which acts as a "reporter"). Interaction between the bait and the prey proteins brings the fragments of the reporter protein in close proximity to allow them to form a functional reporter protein whose activity can be measured.
Regarding `CCCCOC(=O)CCCCCCCCC(=O)OCCCC`, the compound was classed as inactive.

For `C[Si]1(C)O[Si](C)(C)O[Si](C)(C)O[Si](C)(C)O1`, the call was inactive.

As to `O=c1c(O)c(-c2ccc(O)c(O)c2)oc2cc(O)cc(O)c12`, the result was inactive.

In the case of `CCCCCCCCCCC`, the outcome was inactive.

With `C1CCC(SSC2CCCCC2)CC1`, the call was inactive.

For `OC[C@@H](O)[C@@H](O)[C@H](O)[C@H](O)CO`, the compound was classed as inactive.

With `CCOC(=O)CCC(=O)OCC`, the outcome was inactive.

Take `O=[N+]([O-])C(CO)(CO)CO`: the outcome was inactive.

With `C=CCOC(=O)c1ccccc1C(=O)OCC=C`, the call was inactive.

By AC50 is commonly meant the concentration giving half of the maximal activity seen. Consider `COc1cc(-c2nc(NC(=O)c3cc4cc(C)cc(C)c4n3CC(=O)O)sc2CCC2CCCCC2)c(OC)cc1Cl`, for which the concentration at half-maximal activity (AC50) was 10.3 µM (active) and 9.86 µM (active).

Regarding `COCCOC[C@H](CC1(C(=O)NC2CCC(C(=O)O)CC2)CCCC1)C(=O)Oc1ccc2c(c1)CCC2` (stereo not given in full), the call was inactive.

In the case of `CC(CO)OC(C)CO` (stereo not given) (tested in a mixture with another compound), the compound was called inactive.

For `CNC(=O)[C@H]1O[C@@H](n2cnc3c(NCc4cc(Cl)ccc4OCc4cc(C)no4)ncnc32)[C@H](O)[C@@H]1N`, the result was inactive.

As to `CC=Cc1ccc(O)c(OC)c1`, the result was inactive.

For `COc1ccc(C)cc1N`, the compound was classed as inactive.

On to `CCCCc1ccc2c(n1)[C@@H](c1ccc(OC)cc1C[C@H](C)C(=O)O)[C@H](C(=O)O)[C@H]2c1ccc2c(c1)OCO2`, for which the compound was classed as inactive.

Consider `O=c1[nH]cc(F)c(=O)[nH]1`, for which the result was inactive.

Regarding `CC(C)(C)c1cc(O)c(C(C)(C)C)cc1O`, the AC50 is 33.3 µM (active) and the result was inactive.

Regarding `Nc1ccccc1N`, the call was inactive.

As to `CCCCCCCCCCCCCO`, the call was inactive.

For the compound `COc1ccc(S(=O)(=O)N2C(=O)[C@@](c3ccccc3OC)(N3C[C@H](O)C[C@H]3C(=O)N(C)C)c3cc(Cl)ccc32)c(OC)c1`, the AC50 was 79.5 µM (active) and the result was inactive.

In the case of `CCCCCCCCCCCC(=O)OC`, the compound was called inactive.

In the case of `COc1cc(S(=O)(=O)O)c(C)cc1N=Nc1c(O)ccc2cc(S(=O)(=O)O)ccc12`, the AC50 was 75.9 µM (active) and the compound was called inactive.

As to `Cc1ccc(C(C)C)c(O)c1`, the compound was classed as inactive.

Consider `CC(=O)C(C)=CC1C(C)=CCCC1(C)C` (stereo not given), for which the compound was classed as inactive.

In the case of `Cc1ccc(N(C)C)cc1`, the outcome was inactive.

As to `CCOc1ccc2c(c1)C(C)=CC(C)(C)N2`, the compound was called inactive.

Take `CCCCCC(=O)O`: the result was inactive.

Take `C[C@]12C=CC(=O)C=C1CC[C@@H]1[C@@H]2C(=O)C[C@@]2(C)[C@H]1CC[C@]2(O)C(=O)CO`: the compound was called inactive.

For the compound `Cc1cccc(Nc2cc(Cl)nc(SCC(=O)O)n2)c1C`, the call was inactive.

Regarding `CC(C)c1ccc(C(=O)N=C(N)N)cc1S(C)(=O)=O`, the compound was classed as inactive.

As for `Cc1c(C(=O)O)c(O)cc2c1C(=O)c1c(O)c([C@@H]3O[C@H](CO)[C@@H](O)[C@H](O)[C@H]3O)c(O)c(O)c1C2=O`, the call was inactive.

For the compound `COC(=O)c1ccc(O)cc1`, the compound was called inactive.

For `CC1(C)NC(=O)NC1=O`, the outcome was inactive.

Take `CCc1c(C(=O)NN2CCCCC2)nn(-c2ccc(Cl)cc2Cl)c1-c1ccc(Br)cc1`: the outcome was inactive.

For the compound `CC(=O)Oc1ccccc1C(=O)O`, the compound was called inactive.

`CCCCCCCC=O`: the call was inactive.

These data come from PubChem BioAssay (EPA / NIEHS).
